Laboratory results reported in PubChem BioAssay (EPA / NIEHS).
Where “and” joins values, the source holds several entries; their conditions need not be identical. Equal entries are not always repeated. Records with an inconclusive call do not appear. Calls of active or inactive are those of the source. Rule for the calls: active = hit-call score of the fitted dose curve at least 0.9, where 1 is the maximum; inconclusive = response in the unintended direction; inactive = score below 0.9.

Read-out: Cytochrome P450 3A4 (Homo sapiens) (UniProt P08684)
Assay: CLD_CYP3A4_48hr: CellzDirect (CLD) Gene Expression Assay for xenobiotic metabolism (CYP3A4) at 48 hours (AID 2283698)
Procedure: CLD_48hr is a cell-based, multiplexed-readout assay that uses hepatocyte, a human liver primary cell, with measurements taken at 48 hours after chemical dosing in a 96-well plate.CLD_CYP3A4_48hr is one of 16 assay component(s) measured or calculated from the CLD_48hr assay. It is designed to make measurements of mRNA induction, a form of inducible reporter, as detected with chemiluminescence signals by Quantitative Nuclease Protection Assay (qNPA) technology.Data from the assay component CLD_CYP3A4_48hr was analyzed at the endpoint, CLD_CYP3A4_48hr, in the positive analysis fitting direction relative to DMSO as the negative control and baseline of activity. Using a type of inducible reporter, gain-of-signal activity can be used to understand changes in the reporter gene as they relate to the gene CYP3A4. Furthermore, this assay endpoint can be referred to as a primary readout. To generalize the intended target to other relatable targets, this assay endpoint is annotated to the cyp intended target family, where subfamily is xenobiotic metabolism.
Human hepatocyte cultures were treated daily for two consecutive days with fresh dosing solutions containing appropriate concentrations of the 320 ToxCast chemicals (chemical identities were blinded to CellzDirect and other ToxCast collaborators), vehicle control (0.2% DMSO), and positive control inducers as summarized in Table 1. Due to the large number of treatment groups and chemicals examined, the ToxCast chemicals were divided into two groups (spanning two independent cultures of hepatocytes from separate donor preparations (Hu778: ToxCast plates 1 and 2; Hu776: ToxCast plates 3 and 4). Each preparation of human hepatocyte cultures was treated with respective vehicle control, medium only control, set of six positive controls/reference chemicals for the five hepatic receptor pathways, and a subset of eight of the ToxCast chemicals (indoxacarb, pyrithiobac-sodium, norflurazon, cyhalofop-butyl, methomyl, thiram, acetochlor, and propiconazole). These replicate data, coupled with internal replicates designed within the blinded ToxCast chemical library, provided additional data to evaluate interindividual differences between hepatocyte preparations and their potential impact on chemical profiles.Cell morphology and integrity were evaluated using phase-contrast microscopy as an indicator of hepatocyte cell health (Tyson & Green, 1987). Cultures for each treatment group (i.e., media, vehicle [0.2% DMSO], positive control inducers [multiple concentrations], and the ToxCast chemicals [multiple concentrations]) were observed and cell morphology was assessed relative to vehicle control cultures at each harvest time point (0, 6, 24, or 48 h). […] Images were evaluated at the conclusion of the study to assess changes in cell integrity and account for the effects of chemical exposure on uncharacteristic changes in concentration-dependent gene expression profiles. The results from these determinations of apparent cytotoxicity were annotated (yes/no) alongside the corresponding qNPA data for reference.At the conclusion of each treatment period, hepatocyte cultures (96-well) were washed with 1 volume of HBSS, lysed by addition of 25 ul ArrayPlate lysis buffer (HTG, Tucson, AZ), and 70 ul/well of Denaturation Oil, denatured by incubation at 95C for 10 min, and frozen at approximately -70C until analysis by nuclease protection assay (qNPA) (Roberts et al., 2007). For qNPA analysis, cell lysates were thawed at 50C for approximately 30 min, qNPA probes were added, and samples were incubated at 95C for 10 min to begin the detection process by denaturing the target RNA, dissociating the duplexes and secondary structure hybridization. At the conclusion of the hybridization period, S1 nuclease reagent was added to each sample to digest all nonprotected nucleotides at 50C for 60-90 min. […]

Sequence of Cytochrome P450 3A4 (Homo sapiens) (P08684 whole entry, looked up): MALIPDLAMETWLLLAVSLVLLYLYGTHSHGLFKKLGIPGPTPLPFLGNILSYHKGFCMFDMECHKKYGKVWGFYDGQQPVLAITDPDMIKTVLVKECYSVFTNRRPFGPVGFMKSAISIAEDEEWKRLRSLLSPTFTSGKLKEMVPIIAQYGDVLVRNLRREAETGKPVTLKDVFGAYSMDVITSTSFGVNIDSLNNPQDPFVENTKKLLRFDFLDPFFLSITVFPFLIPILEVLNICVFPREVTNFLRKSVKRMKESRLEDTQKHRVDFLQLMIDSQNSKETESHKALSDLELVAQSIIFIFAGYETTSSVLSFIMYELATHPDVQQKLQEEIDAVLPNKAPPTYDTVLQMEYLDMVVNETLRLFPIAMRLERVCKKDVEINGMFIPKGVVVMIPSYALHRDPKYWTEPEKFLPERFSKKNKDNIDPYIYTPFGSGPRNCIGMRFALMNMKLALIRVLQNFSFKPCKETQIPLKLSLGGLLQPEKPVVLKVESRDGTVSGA

Row | Structure (SMILES) | outcome | AC50
1 | CCCCOC(=O)c1ccccc1C(=O)OCCCC | inactive | 
2 | CC(C)(C)c1ccc(CSc2cnn(C(C)(C)C)c(=O)c2Cl)cc1 | inactive | 
3 | COP(N)(=O)SC (stereo not drawn) | inactive | 
4 | COc1nc(NC(C)C)nc(NC(C)C)n1 |  | 6.77 µM (active)
5 | COP(=S)(OC)Oc1nc(Cl)c(Cl)cc1Cl | inactive | 
6 | CC(C)Oc1cc(-n2nc(C(C)(C)C)oc2=O)c(Cl)cc1Cl |  | 1.9 µM (active)
7 | COc1nc(C)nc(NC(=O)NS(=O)(=O)c2ccccc2CCC(F)(F)F)n1 |  | 20 µM (active) and 4.16 µM (active) and 3.34 µM (active)
8 | CC1=C(C(=O)Nc2ccccc2)SCCO1 | inactive | 
9 | Cc1c(F)c(F)c(COC(=O)C2C(/C=C(\Cl)C(F)(F)F)C2(C)C)c(F)c1F (stereo not drawn) |  | 20 µM (active)
10 | CC1COC(Cn2cncn2)(c2ccc(Oc3ccc(Cl)cc3)cc2Cl)O1 (stereo not drawn) | inactive | 
11 | CCOC(=O)CC(SP(=S)(OC)OC)C(=O)OCC (stereo not drawn) | inactive | 
12 | CNC(=O)ON=CC(C)(C)SC | inactive | 
13 | CCCCC(CC)COC(=O)c1ccccc1C(=O)OCC(CC)CCCC (stereo not drawn) | inactive | 
14 | Fc1ccc(Oc2ccnc3cc(Cl)cc(Cl)c23)cc1 | inactive | 
15 | Oc1ccccc1-c1ccccc1 | inactive | 
16 | CCOP(=S)(OCC)SCn1c(=O)oc2cc(Cl)ccc21 |  | 4.1 µM (active)
17 | CCc1nn(C)c(C(=O)NCc2ccc(C(C)(C)C)cc2)c1Cl |  | 20 µM (active)
18 | COC(=O)C(C)Oc1ccc(Oc2ccc(Cl)cc2Cl)cc1 (stereo not drawn) | inactive | 
19 | COC(=O)c1ccccc1C(=O)OC | inactive | 

Row | Structure (SMILES) | outcome | AC50
20 | COc1nc(C)nc(NC(=O)NS(=O)(=O)c2ccccc2Cl)n1 | inactive | 
21 | CCOC(=O)C(Cl)Cc1cc(-n2nc(C)n(C(F)F)c2=O)c(F)cc1Cl (stereo not drawn) |  | 4.77 µM (active)
22 | COC(=O)C=C(C)OP(=O)(OC)OC | inactive | 
23 | N#Cc1nn(-c2c(Cl)cc(C(F)(F)F)cc2Cl)c(N)c1S(=O)C(F)(F)F (stereo not drawn) |  | 1.1 µM (active)
24 | CCCC1COC(Cn2cncn2)(c2ccc(Cl)cc2Cl)O1 (stereo not drawn) |  | 2.06 µM (active)
25 | CON(C)C(=O)Nc1ccc(Cl)c(Cl)c1 | inactive | 
26 | CCCN(CCC)c1c([N+](=O)[O-])cc(S(N)(=O)=O)cc1[N+](=O)[O-] |  | 10 µM (active)
27 | O=C(O)c1nc(Cl)ccc1Cl | inactive | 
28 | CCCCNC(=O)OCC#CI | inactive | 
29 | CCNc1nc(Cl)nc(NCC)n1 | inactive | 
30 | Cc1cc(Cl)ccc1OCC(=O)O | inactive | 
31 | CC(C)C1(C)N=C(c2nc3ccccc3cc2C(=O)O)NC1=O (stereo not drawn) | inactive | 
32 | CCNc1nc(Cl)nc(NC(C)C)n1 |  | 14.2 µM (active)
33 | CC(Oc1ccc(Cl)cc1Cl)C(=O)O (stereo not drawn) | inactive | 
34 | COc1cnc(OC)n2nc(NS(=O)(=O)c3c(OCC(F)F)cccc3C(F)(F)F)nc12 |  | 20 µM (active)
35 | CCOc1cc(Oc2ccc(C(F)(F)F)cc2Cl)ccc1[N+](=O)[O-] |  | 5.16 µM (active)
36 | N#CC(CCc1ccc(Cl)cc1)(Cn1cncn1)c1ccccc1 (stereo not drawn) |  | 0.736 µM (active)
37 | C#CCOS(=O)OC1CCCCC1Oc1ccc(C(C)(C)C)cc1 (stereo not drawn) |  | 3.74 µM (active)
38 | OC(c1ccc(Cl)cc1)(c1cncnc1)c1ccccc1Cl (stereo not drawn) |  | 0.443 µM (active)
